Screens from PubChem.
A selection: hits, their analogues and other compounds. The true share with any hit is near 6.9%.
Vif-APOBEC3G blk: qHTS for Inhibitors of Vif-A3G Interactions: qHTS; Potency, µM (top dose mostly 46.1 µM), for the others: top-dose activity, negative = active, actives largely listed as inhibitors; HeLa A3G-eYFP + Vif (tagged APOBEC3G with the HIV-1 protein that degrades it), YFP fluorescence, overnight; AID 602310, 2012; 410,000 compounds, 0.076% hits; DNA dC->dU-editing enzyme APOBEC-3G (Homo sapiens), Q9HC16; note: potency is the fitted concentration of half-maximal effect; % is set by controls: 0 for no effect and ±100 for the full control effect; nearly all actives have a fitted effect of over 60% in size
Target sequence (Q9HC16 whole entry, looked up): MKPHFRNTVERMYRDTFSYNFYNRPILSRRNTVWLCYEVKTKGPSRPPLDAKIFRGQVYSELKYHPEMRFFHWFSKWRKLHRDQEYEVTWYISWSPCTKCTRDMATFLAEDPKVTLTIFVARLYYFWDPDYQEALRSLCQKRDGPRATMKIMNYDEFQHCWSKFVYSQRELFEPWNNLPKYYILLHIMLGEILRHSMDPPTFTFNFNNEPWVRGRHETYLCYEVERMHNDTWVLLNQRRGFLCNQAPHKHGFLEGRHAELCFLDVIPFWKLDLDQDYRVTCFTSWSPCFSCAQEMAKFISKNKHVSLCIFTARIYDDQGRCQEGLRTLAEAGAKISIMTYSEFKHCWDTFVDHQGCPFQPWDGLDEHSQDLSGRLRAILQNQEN
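Read-out is eYFP fluorescence (Ex 488/Em 500-530) from Vif-expressing HeLa A3G-eYFP cells; more signal means A3G escaped Vif-mediated degradation. Cells plated overnight, compound pinned in, incubated overnight at 37 deg C.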
Giardia killer: Small Molecules that selectively kill Giardia lamblia: qHTS; Giardia lamblia trophozoite viability; activity change, % at 7.66 µM, hits read low; 340,000 compounds, 0.15% hits; AID 540267, 2011; in the data active = activity change below about -80%; inconclusive = between about -30% and that limit;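 note: parasites exposed to compound for two days anaerobically before the ATP read; % is set by controls: 0 for no effect and ±100 for the full control effect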
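Each well holds 100 Giardia trophozoites and compound. After two days (48 hrs) at 37 deg C in anaerobic conditions, ATP is quantified by luminescence.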
IL1B secr inh: qHTS for Inhibitors of Inflammasome Signaling: IL-1-beta AlphaLISA Primary Screen. THP-1 LPS/ATP IL-1B secretion, AlphaLISA, 16 h; active compounds read low. activity change, % at 57.5 µM. 360,000 compounds, 4.7% hits. AID 743279, 2014; in the data active = activity change below about -50%; inconclusive = mostly about -30% to -49%; note: % is set by controls: 0 for no effect and ±100 for the full control effect
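Secreted IL-1B measured by AlphaLISA bead assay after 16 h compound exposure of THP-1 cells; compounds (final up to 57.5 uM) added 1 h before LPS (250 ng/mL) and ATP (1.25 mM) stimulation; lower signal means less secretion.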
SW480 rereplic: A quantitative high throughput screen for small molecules that induce DNA re-replication in SW480 colon adenocarcinoma cells; SW480 DNA re-replication, Hoechst DNA content imaging, 48 h; Potency, µM (titrated, usually from 46.1 µM), for inactives: at the top dose re-replication activation, most hits filed as activators; 340,000 compounds, 1.8% hits; note: potency is the fitted concentration of half-maximal effect; % of control where 0% means no effect; nearly all actives have a fitted effect of over 55% in size
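SW480 cells exposed to compounds for 48 hr at 37 C, 5% CO2, then Hoechst-stained 40 min. Nuclear DNA content imaged by fluorescence scanning (405 nm excitation, 500-530 nm emission); re-replication scored as increased high-intensity nuclei.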
Vif-A3F inh: qHTS for Inhibitors of Vif-A3F Interactions: qHTS | HeLa A3F-eYFP + Vif (tagged APOBEC3F with the HIV-1 protein that degrades it), YFP fluorescence increase | Potency, µM (titrated, usually from 46.1 µM), without a hit: at the top dose activity, negative = active | 390,000 compounds, 0.2% hits | AID 602313, 2012; note: potency is the fitted concentration of half-maximal effect; % of control where 0% means no effect; nearly all actives have a fitted effect of over 65% in size
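Fluorescence increase (Ex 488/Em 500-530) after overnight compound treatment at 37 deg C flags inhibition of Vif-driven A3F-eYFP loss in stable HeLa A3F-eYFP/Vif cells seeded overnight beforehand.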
MCF10A rereplic: A quantitative high throughput screen for small molecules that induce DNA re-replication in MCF 10a normal breast cells. MCF 10A DNA re-replication, Hoechst nuclear intensity, 48 h. Potency, µM (top dose mostly 46.1 µM), inactives show at the highest dose activity, positive = re-replication, most hits filed as activators. 350,000 compounds, 2.9% hits; note: potency is the fitted concentration of half-maximal effect; % of control where 0% means no effect; nearly all actives have a fitted effect of over 50% in size
Active calls of the source: *; u = inconclusive; x = no result given. Unless noted, calls come from the whole dose curve; as a rule, active = well fitted curve in the direction sought with a large enough effect; inconclusive = small, poorly fitted or top-dose-only effect, or another doubt; inactive = no such curve, though single readings can be large; an effect the other way counts as inactive or inconclusive.

SMILES	Vif-APOBEC3G blk	Giardia killer	IL1B secr inh	SW480 rereplic	Vif-A3F inh	MCF10A rereplic
CCC(=O)NC(c1ccc(OC)cc1)c1cc(Cl)c2cccnc2c1O (centres undefined)	-18%	6	40	0.52µM*	-30%	11%
N#Cc1c2ccc(OCC(N)=O)cc2n2ccccc12	-17%	-5	0	10%	u	22%
CCc1ccc(CN(Cc2cn[nH]c2-c2ccc(OC)cc2)C(=O)Nc2ccc(C)c(F)c2)cc1	0%	x	x	x	-19%	x
CCc1nc(SCC(=O)N2CCCc3ccccc32)c2oc3ccccc3c2n1	0%	-2	-10	-5%	3%	16µM*
O=C(Nc1ccc(N2CCCCC2)c(S(=O)(=O)Nc2ccccc2Cl)c1)c1cccnc1	-9%	-6	u	u	-34%	18µM*
CCOC(=O)c1ccc(N2C(=O)C=CC2=O)cc1	-18%	-17	-89*	u	13%	u
CC(C)c1ccc2c(c1)[C@H]1OCC[C@H]1[C@@H](c1cccs1)N2	u	-16	-2	9.2µM*	-8%	7.3µM*
CCn1c(=O)c2cc(C(=O)Nc3cc(C)c(Cl)cc3OC)sc2c2ccccc21	2%	x	x	x	-1%	x
COc1ccc(NS(=O)(=O)c2cc(NC(=O)c3cc(F)c(F)cc3Cl)ccc2N2CCOCC2)cc1	0%	-10	-28	u	-1%	-5%
O=C(O)CCCCCN1C(=O)CSC1=S	0%	-1	-19	-7%	6%	25%
COc1cc(SC)ccc1C(=O)Nc1ccc(Cl)cn1	-3%	u	u	-114%	u	-35%
Cn1c(SCc2cccc(C#N)c2)nc2ccccc2c1=O	0%	-7	-50*	u	13%	-4%
CCN1CCN(CCCOc2ccccc2-c2ccccc2)CC1	-3%	6	-5	26%	7%	u
Cc1ccc(CN2C(=O)N/C(=C\c3cccn3-c3cccc(C(=O)O)c3)C2=O)cc1	-5%	-10	38	-7%	9%	-12%
COc1ccc(NC(=O)C2CCCN(C(=O)c3cnn(-c4ccccc4)c3-n3cccc3)C2)cc1 (centres undefined)	2%	x	x	x	8%	x
NC(c1csc(Nc2nncc3ccccc23)n1)C1CCCCC1 (centres undefined)	0%	x	-78*	x	x	x
CCOc1ccc(-c2cc(NC(=O)c3ccccc3)c(C(=O)OC)s2)cc1	0%	x	x	x	5%	x
N#CCCN(C(=O)CSc1ncccn1)c1ccc2c(c1)OCCO2	5%	21	-15	-27%	-2%	-1%
N=C1SC(CC(=O)Nc2ccc([N+](=O)[O-])cc2)C(=O)N1c1ccccc1 (centres undefined)	-1%	6	-73*	-79%	8%	-2%
COc1ccc(-n2cc(-c3ccccc3)nc2SCC(=O)Nc2ccccc2)cc1Cl	2%	x	x	x	u	x
Cc1cccc(Cn2c(=O)n(Cc3ccccc3)c(=O)c3c2c2cc(C)ccc2n3C)c1	-1%	x	x	x	-9%	x
Cc1ccc(-c2cnc3ccccc3n2)cc1C	-1%	-17	23	-8%	12%	18µM*
COc1cccc(-n2c(C)cc(/C=C3\C(=N)N4N=C(CC(=O)N5CCOCC5)SC4=NC3=O)c2C)c1	-22%	-2	36	18%	6%	4%
CC(=O)c1ccc(NC(=O)Nc2ccccc2)cc1	2%	5	-59*	1%	-5%	u
O=C(CCN1C(=O)/C(=C\c2ccccc2)SC1=S)N1CCCCC1	-15%	-13	-100*	1%	-5%	u
SMILES	Vif-APOBEC3G blk	Giardia killer	IL1B secr inh	SW480 rereplic	Vif-A3F inh	MCF10A rereplic
Cc1cc(N2CCN(c3cccc(C(F)(F)F)c3)CC2)n2nc(-c3ccccc3C)nc2n1	0%	x	x	x	-1%	x
COC(=O)c1ccc([C@H]2CC(=O)O2)cc1	-5%	7	-96*	u	-3%	u
CCCOc1ccc2nc(NC(=O)OC)[nH]c2c1	x	x	x	2.9µM*	x	4.6µM*
O=C(Nc1ccccc1)Nc1cccc(Cl)c1Cl	-4%	14	-19	-1%	-14%	11%
COc1ccc(NC(=O)C2CCN(c3cc(C)nc4c(-c5ccc(Cl)cc5)c(C)nn34)CC2)cc1	1%	x	x	x	1%	x
NC(=O)c1c(NC(=O)c2cccs2)sc2c1CCCCCC2	0%	-5	-84*	2%	2%	-3%
CCN(CC)CCn1c2c(c(SCC(=O)Nc3ccc(F)c(F)c3)nc1=O)CCC2	3%	2	-66*	-6%	4%	6%
O=C1C(Cl)=C(N2CCC(C(=O)O)CC2)C(=O)c2ccccc21	-25%	18	0	0%	u	u
COc1cc(NS(=O)(=O)c2ccc(NC(=O)c3cccc(F)c3)cc2)nc(OC)n1	-7%	x	x	x	2%	x
Cc1cc(C)c2sc(NC(=O)c3ccc(S(=O)(=O)N4CCOCC4)cc3)nc2c1	-2%	x	x	x	3%	x
CC(C)CCNC(=O)c1cc(-c2cccnc2)nc2ccc(S(=O)(=O)N3CCC(C)CC3)cc12	2%	x	x	x	1%	x
C=CCC[C@@H](CCCCC)OC(=O)/C=C/[C@H](O)[C@@H](O)C[C@H](O)CC=C	x	x	-55*	x	x	x
CN1CCN(CCCOc2ccc(-c3ccccc3)cc2)CC1	0%	5	-82*	9%	-2%	u
Cc1ccc2nc(C)c3c(c2c1)N(c1ccc(F)cc1)CC3	-1%	-9	x	-8%	8%	18µM*
COc1ccc(NC(=O)Cn2ncc3c4ccccc4n(Cc4ccccc4)c3c2=O)cc1OC	-3%	x	x	x	-14%	x
CN(Cc1ccccc1)c1nc2c(c(=O)[nH]c(=O)n2C)n1CCCc1ccccc1	0%	-5	-54*	2%	-1%	-12%
CCOc1ccc2nc(N3C(=O)C(O)=C(C(=O)c4ccco4)C3c3ccco3)sc2c1 (centres undefined)	-3%	-5	22	-7%	3%	19%
COc1cccc(Nc2nc3ccc(C)cc3nc2-n2nc(C)cc2C)c1	-1%	x	x	x	3%	x
COc1ccccc1-c1nnc(SCC(=O)c2ccc(F)cc2)n1-c1ccccc1	4%	x	x	x	-2%	x
COc1ccc(CNc2nc(Cl)nc3nc[nH]c23)cc1	-4%	2	x	x	x	x
O=[N+]([O-])c1ccc(Nc2nc(NCCN3CCOCC3)nc(Nc3ccc(Cl)cc3)n2)cc1	1%	x	x	x	x	x
O=C(CCN1C(=O)c2ccccc2S1(=O)=O)Nc1ccccc1O	-1%	-16	13	-699%	-19%	0%
CCOC(=O)c1c(NC(=O)CSc2nc3ccc(OC)cc3[nH]2)sc2c1CC(C)(C)NC2(C)C	u	-7	-94*	u	25µM*	u
COC(=O)[C@@]12C[C@@H](CC(=O)NCC34CC5CC(CC(C5)C3)C4)C(=O)N(CCc3ccc(OC)c(OC)c3)C1=CCC(C)(C)C2	x	x	-98*	x	x	x
COc1ccc(CNC(=O)CCC(=O)Nc2nnc(CC(C)C)s2)cc1	-1%	-5	22	2.9µM*	5%	0%
COc1ccc(CNC(=O)c2sc3nc4c(c(C(F)(F)F)c3c2N)CCC4)cc1OC	1%	19	u	4%	u	u
